Measured values as given in PubChem BioAssay AID651658 (Broad Institute, 2012).
Out of some 340,000 compounds screened, about 5,100 (1.5%) were called active. The sample holds actives, similar compounds and a random draw of the others, so the mix is not that of the screen. Unmarked numbers belong to inactive results.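 The calls were made as follows: active = mean Tm shift, scaled 0 neutral to 100 positive control, at about 1.3% or above, every replicate too (limit read from the data); inconclusive = no clear call, values can overlap the other calls; inactive = the rest.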

Each molecule was assayed against Fibroblast growth factor 22 (Homo sapiens) (UniProt Q9HCT0) (assay: FGF22 ligand-induced thermal stabilization – biophysical, thermal shift, single point, FGF22 synaptogenesis inhibitor project, primary screen (AID 651658)). Settings: recombinant FGF22 thermal shift, SYPRO orange fluorescence; at 9.99 µM; stronger effect = higher value; percent of sucrose octasulfate shift, DMSO zero.
Chain of Fibroblast growth factor 22 (Homo sapiens) (Q9HCT0 whole entry, looked up): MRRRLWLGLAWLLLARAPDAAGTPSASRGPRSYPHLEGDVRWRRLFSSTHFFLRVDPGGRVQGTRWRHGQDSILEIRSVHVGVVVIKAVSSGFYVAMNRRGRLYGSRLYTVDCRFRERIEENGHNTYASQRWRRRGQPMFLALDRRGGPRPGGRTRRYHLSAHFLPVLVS

| SMILES | activity (Tm shift, normalised) |
| --- | --- |
| O=C(OCc1cc(=O)n2ccsc2n1)C1(c2ccc(Cl)cc2)CC1 | 0.39% |
| COc1ccccc1C(=O)Nc1ccccc1C(=O)Nc1ccccc1 | -0.098% |
| C[C@@H]1CN([C@H](C)CO)C(=O)c2cc(N(C)C)ccc2O[C@@H](C)CCCCO[C@@H]1CN(C)C(=O)CCCN(C)C | -0.859% |
| COC(=O)[C@@H]1[C@@H](CO)[C@@H]2Cn3c(ccc(-c4ccc(OC)cc4)c3=O)[C@@H]2N1S(C)(=O)=O | -0.206% |
| CN(CCc1cn[nH]c1)C(=O)CC1C(=O)NCCN1Cc1cccc(Oc2ccccc2)c1 (stereo not drawn) | 0.231% |
| O=C(c1ccccc1F)N1CC(=O)N2[C@H](C1)[C@H](c1ccc(-c3ccc(F)cc3)cc1)[C@@H]2CO | 1.26% (active) |
| NS(=O)(=O)c1ccc2nc(NC(=O)C3=COCCO3)sc2c1 | -0.051% |
| Cc1ccc(CS(=O)(=O)CCC(=O)NCc2ccc(F)cc2)cc1 | -0.138% |
| Oc1cccc2cc(-c3ccncc3)cnc12 | 43.2% (active) |
| O=C(/C=C/c1c(F)cccc1Cl)Nc1nn[nH]n1 | 43.2% (active) |
| O=C(N/N=C/c1c[nH]c2ccccc12)c1cc2ccccc2o1 | 2.21% (active) |
| O=C(Nc1cccc(Cl)c1)c1cc([N+](=O)[O-])ccc1N1CCN(CCO)CC1 | 0.039% |
| CCn1c(SCC(=O)Nc2nccs2)nnc1-c1ccco1 | 43.5% (active) |
| CCC(C)N(C(=O)COC(=O)c1nc(Cl)ccc1Cl)C1CCS(=O)(=O)C1 (stereo not drawn) | 0.546% |
| Cc1ccc(-c2ccc(/C=N/NC(=O)CN3CCOCC3)o2)cc1[N+](=O)[O-] | -0.102% |
| CC(C)[C@@H]1COCn2nncc2CCCC(=O)N1 | -0.193% |
| C[C@H](CO)N1C[C@H](C)[C@H](CN(C)S(=O)(=O)c2cccs2)OCCCC[C@H](C)Oc2ccc(NC(=O)CCCN(C)C)cc2C1=O | -0.21% |
| O=C(c1ccncc1)N1C[C@@H]2[C@H](c3ccccc31)[C@H](CO)N2C(=O)c1ccncc1 | 1.08% |
| Cn1c2c(c(=O)n(C)c1=O)C(c1cccc(F)c1)C(C#N)=C(N)O2 (stereo not drawn) | -0.167% |
| Cc1ccc(OCC(=O)NC(C)c2ccccc2)c([N+](=O)[O-])n1 (stereo not drawn) | 43.5% (active) |
| COC(=O)c1ccc(NC(=S)Nc2cccc(C)n2)cc1 | 42.2% |
| COc1ccc(-c2ccccc2[C@H]2[C@@H](CO)N(C(=O)C3CCC3)[C@H]2C#N)cc1 | -0.131% |
| COc1ccc(NC(=O)Nc2ccc3c(c2)[C@@H]2C[C@H](CC(=O)N4CCCCC4)O[C@H](CO)[C@@H]2O3)cc1 | -0.385% |
| Cc1cc([N+](=O)[O-])ccc1NS(=O)(=O)c1ccccc1 | 1.12% |

| SMILES | activity (Tm shift, normalised) |
| --- | --- |
| COc1ccc(NC(=O)N[C@H]2CC[C@@H](CCNC(=O)c3cc(Cl)cc(Cl)c3)O[C@H]2CO)cc1 | 0.37% |
| CCCN1[C@@H]2c3ccc(C4=CCCC4)c(=O)n3C[C@@H]2[C@@H](CO)[C@@H]1C(=O)NCc1ccccn1 | -0.078% |
| CN1CCCc2nc(-c3ccccc3)ccc21 | 42.2% |
| O=C(CN1C(=O)NC2(CCCC2)C1=O)Nc1cc(C(F)(F)F)ccc1N1CCOCC1 | 0.22% |
| O=C(c1cccnc1)N1CC(=O)N2[C@H](C1)[C@H](c1ccc(-c3ccccc3F)cc1)[C@@H]2CO | 0.042% |
| CC(=O)C12CC(C)=C(C)CC1CC1C3CCC4=CC(=O)CCC4(C)C3CCC12C (stereo not drawn) | -0.095% |
| COc1cccc(CNC(=O)C[C@@H]2CC[C@H]3[C@@H](COc4ccc(NC(=O)c5cccs5)cc4C(=O)N3C)O2)c1 | 0.125% |
| CC(C)c1ccc(OCC(O)CN2CCN(c3ccccn3)CC2)cc1 (stereo not drawn) | -0.21% |
| C[C@@H]1CN([C@@H](C)CO)C(=O)c2cc(N(C)C)ccc2O[C@@H](C)CCCCO[C@H]1CN(C)C(=O)CCCN(C)C | -1.35% |
| CCn1c(-c2ccncc2)n[nH]c1=S | 0.117% |
| COc1ccc(-c2ccc3c(c2)[C@H]2[C@H](CCN2C(=O)C2CCOCC2)[C@H](CO)N3C)cc1 | -0.244% |
| CSc1ccc(CN(C)CC(=O)NCc2ccc(F)cc2)cc1 | 0.292% |
| C[C@@H]1CCCCO[C@H](CN(C)S(=O)(=O)c2ccc(Cl)cc2)[C@H](C)CN([C@@H](C)CO)C(=O)c2cc(NS(=O)(=O)c3cn(C)cn3)ccc2O1 | -0.295% |
| CSc1ccc(/C=N\NC(=O)CC(=O)NC(C)C)cc1 | 43.1% (active) |
| O=C(C[C@@H]1CC[C@@H]2[C@H](COC[C@H](O)CN2C(=O)C2CC2)O1)NCc1ccncc1 | 0.141% |
| Nc1ccc(C(=O)OCC(=O)NC2CCS(=O)(=O)C2)cc1[N+](=O)[O-] (stereo not drawn) | 43.7% (active) |
| COCC(=O)Nc1ccc2c(c1)OC[C@H](C)N(C)C[C@@H](C)[C@@H](OC)CN(C)C2=O | 38% (active) |
| CCNC(=O)C[C@@H]1CC[C@@H](NC(=O)NC2CCCCC2)[C@H](CO)O1 | -0.281% |
| O=C(Nc1ccncc1)Nc1ccc(F)cc1 | 0.093% |
| CC(=O)c1c(-c2ccccc2)c2ccccc2[nH]c1=O | 43.2% (active) |
| C[C@@H]1CN([C@H](C)CO)S(=O)(=O)c2ccc(-c3ccccc3)cc2O[C@@H]1CN(C)C(=O)CC1CC1 | -0.061% |
| COc1ccc2c3c([nH]c2c1)[C@@H](CO)N(C(=O)Nc1cccc(F)c1)CC31CCN(S(=O)(=O)c2ccccc2)CC1 | -0.126% |
| CCCc1cc(=O)[nH]c(SCC(=O)Nc2ccc(C(=O)Nc3ccccc3OC)cc2)n1 | -0.412% |
| COc1ccc(NC(=O)Nc2ccc3c(c2)[C@H]2C[C@H](CC(=O)NC4CCCCC4)O[C@H](CO)[C@H]2O3)cc1 | 0.101% |
